Test results: PubChem BioAssay AID652010 (The Scripps Research Institute Molecular Screening Center, 2013)
The campaign covered roughly 370,000 compounds. About 4,100 (1.1%) were called active. The sample as a whole holds a higher share of actives than the screen did. A number with no mark means an inactive call.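 The calls were made as follows: active = inhibition above the mean over all tested compounds plus 3 SD (cut at about 3.6% in these data); inactive = the rest.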

assay: DAX1 (NR0B1) inhibitors on StAR promoter, primary screen, cell-based, luminescence, SF-1 (NR5A1), full-length DAX-1 (AID 652010); conditions: HEK293T StAR-luciferase reporter, SF-1/DAX-1 repression relief; at 6.8 µM; stronger effect = higher value;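 also: 0% = DAX-1 cells with DMSO and 100% = cells lacking DAX-1 with DMSO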

SMILES | inhibition
COc1ccccc1CCNC(=O)C1CCN(c2nc(C)cc(C)n2)CC1 | -0.06%
O=S1(=O)c2ccc(Br)cc2OC[C@@H](Cc2ccccc2)N1Cc1cn(Cc2ccco2)nn1 | -0.91%
CCOc1cc(/C=N/NC(=O)c2ccc(CSc3nncn3C)cc2)ccc1OCC(=O)N1CCOCC1 | 0.55%
O=C1C(=O)N(c2ccccc2)C(c2ccccc2)C1c1ccccc1 (centres undefined) | -0.52%
Cc1cc(C)cc(N(CCC#N)C(=O)CN2C(=O)NC3(CCCC3)C2=O)c1 | -0.09%
CC(C)(C)c1csc(NC2=NS(=O)(=O)c3ccccc32)n1 | 5.84% (active)
O=C(Nc1ccc2oc(-c3ccccc3F)nc2c1)c1ccco1 | 4.4% (active)
CCOC(=O)[C@@]12CN(C(=O)OC(C)(C)C)CC=C1N(Cc1ccc(OC)cc1)C(=O)[C@H]2CC(=O)NCc1ccc(OC)c(OC)c1 | -0.16%
CN1CCN(NC(=O)c2ccc(S(=O)(=O)N3CCCCCC3)cc2)CC1 | -0.23%
CCOC(=O)CNC(=O)CSc1ncccc1-c1nc2ccccc2[nH]1 | 0.2%
COC(=O)[C@@]12CCCCC=C1N(CCc1ccc(Cl)cc1)C(=O)[C@H]2CC(=O)NCc1ccc(OC)c(OC)c1 | -1.83%
C=CCN(C(=O)[C@@H](CCCC)[C@@H](O)c1ccc(Cl)cc1)c1ccccc1 | -2.07%
COC(=O)[C@H](C(C)C)N(CCCc1cn(Cc2ccccc2)nn1)S(=O)(=O)c1ccc(F)cc1Br | -1.67%
COc1cc(SC)ccc1C(=O)Nc1nc(C)cs1 | -3.74%
NS(=O)(=O)c1ccc(CCNC(=O)c2ccc(Cl)cc2[N+](=O)[O-])cc1 | -0.5%
O=C(c1ccc(-c2ccccc2)cc1)C1CCCN(C(=O)c2cncs2)C1 (centres undefined) | -0.34%
COc1cc(NC(=O)C2CCCN(S(=O)(=O)c3ccc(C(C)(C)C)cc3)C2)cc(OC)c1 (centres undefined) | 0.97%
Cc1ccc(S(=O)(=O)NCCC(=O)NCc2ccc(Cl)cc2)cc1C | 0.12%
O=C(Nc1ccc2ccccc2c1[N+](=O)[O-])c1ccccc1 | 5% (active)
CC(C)c1cccc(-c2csc(C(O)c3ccccc3)n2)c1 (centres undefined) | 0.06%

SMILES | inhibition
Nc1ncnc2c1ncn2C1OC(CO)CC1O (centres undefined) | -1.04%
COc1cccc(-c2nc3cc(C)ccc3o2)c1 | 4.5% (active)
O=C(CSc1nc2c(c(=O)[nH]1)CCCC2)N1CCCCC1 | -0.21%
CC(=O)NC(c1cccc(F)c1)c1nc(-c2cccc(F)c2)cs1 (centres undefined) | -0.34%
COc1cc(SC)ccc1C(=O)Nc1cc(C)ccn1 | 4.19% (active)
O=C(Nc1ccc(-c2nnc(-c3ccccc3)o2)cc1)C1CCCO1 (centres undefined) | 3.77% (active)
Clc1ccccc1-c1cc(COc2ccc3ccccc3c2)no1 | 0.4%
CCOC(=O)c1c(NC(=S)Nc2ccccc2)sc2c1CCN(C)C2 | 0.23%
O=C(Nc1cc(F)ccc1F)c1ccc2c(=O)n3c(nc2c1)CCC3 | 3.87% (active)
CC(C)(C)C(c1nc2ccccc2[nH]1)n1c(Cc2csc3ccccc23)nc2ccccc21 (centres undefined) | 0.83%
O=C(CCCN1C(=O)C2C3C=CC(C3)C2C1=O)N1CCN(c2ccccc2)CC1 (centres undefined) | -0.34%
O=C(NCCc1ccc(F)cc1)c1n[nH]c2ccccc12 | 1.23%
O=C(CSc1nnc2n1CCCN2)c1ccccc1 | 0.61%
NS(=O)(=O)c1ccc2nc(NC(=O)CS(=O)(=O)c3ccc(F)cc3)sc2c1 | 0.31%
COc1ccc(C2=Nc3cc(C)ccc3OC2)cc1 | 4.81% (active)
Nc1nc2cc(Cl)ccc2n1N | 0.18%
COC(=O)C(C(=O)OC)c1ccccc1NS(=O)(=O)c1cccc2ccccc12 | 0.06%
COc1ccc(C(=O)Nc2ccc(-n3nncc3C(C)(C)C)cc2)cc1 | -0.32%
COc1ccc(C=C(C#N)C#N)c(CSc2ccccn2)c1 | -0.31%
COc1ccc(CNS(=O)(=O)c2cc(Br)ccc2Br)cc1 | -0.4%

SMILES | inhibition
O=C(c1ccncc1)N1CC[C@H]2[C@H](CCCN2Cc2ccc(F)cc2)C1 | -0.35%
O=C(Nc1ccc(N2CCOCC2)c(Cl)c1)c1ccc(S(=O)(=O)N2CCOCC2)cc1 | -0.43%
Cc1nc2ccc(S(=O)(=O)N(C)CC(=O)NC(C)c3ccccc3)cc2s1 (centres undefined) | -0.1%
CCCCCCCCN1C(=O)[C@@H](CC(=O)NCCCC)C[C@@]2(C(=O)OC)C1=C[C@H](C(C)(C)C)O[C@@H]2C | 1.52%
Cc1cc(Br)ccc1NC(=S)NC1CCCC1 | 0.19%
CCOc1ccc2nc(C(=O)N3CCCC(C)C3)sc2c1 (centres undefined) | 4.1% (active)
Cc1cc(NC(=O)COc2ccccc2C#N)no1 | 4.34% (active)
c1ccc2[nH]c(-c3nc4ccccc4[nH]3)nc2c1 | 5.77% (active)
COc1ccc(CCNC(=O)CSc2nc(-c3ccc(OC)c(OC)c3)ccc2C#N)cc1 | -0.18%
CCOC(=O)[C@]12CCCCC/C=C\1N(Cc1ccc(OC)cc1)C(=O)[C@H]2CC(=O)NCc1ccc(C)o1 | 0.47%
Cc1ccc(CN2CCC(N3CCC(C(=O)NCC4CCCO4)CC3)CC2)o1 (centres undefined) | 0.9%
O=c1oc(-c2ccccc2NS(=O)(=O)c2ccc(Cl)cc2)nc2ccccc12 | 0.22%
Cc1ccc(-c2nc3ccc(Br)cn3c2Cc2ccccc2C(F)(F)F)cc1 | 7.12% (active)
CCC(=O)Nc1ccc2c(c1)C(=O)N(C)[C@H]1CC[C@H](CC(=O)NCCOC)O[C@@H]1CO2 | 0.92%
CC(C)c1ccc(NS(=O)(=O)c2cn(C)c(=O)n(C)c2=O)cc1 | 1.86%
O=C(Cn1c(=O)sc2ccccc21)Nc1ccc2c(c1)OCCO2 | -1.14%
CC(=NNC(N)=O)C1CC2CCC1CC2 (centres undefined) | 1.47%
Cc1cc(OCCCC(=O)NCCN2C(=O)S/C(=C\c3cccnc3)C2=O)ccc1Cl | -0.22%
Cc1cc(NC(=O)Nc2ccccc2[N+](=O)[O-])no1 | -0.12%
